According to ChEMBL document CHEMBL3988442, “University of Dundee, Small-Polar-MMV Screening Library” (2021):
For some assays here: Entries with a potency or affinity are not part of this list.

Experiments:
Design in all cases: scale not given: direction of the effect not stated beside the values
[1] = target: Protein translocase subunit SecA (Escherichia coli (strain K12)) (UniProt P10408); experiment: Assay to Identify E. coli SecA ATPase Inhibitors; assay type: functional; conditions: 30 µM
[2] = target: T1, Ubiquitin-activating enzyme e1, putative (Leishmania donovani (strain BPK282A1)) (UniProt E9BSI1); experiment: Leishmania donovani Ubiquitin Activating Enzyme (LdE1); assay type: functional; conditions: 30 µM
T1 sequence (whole entry): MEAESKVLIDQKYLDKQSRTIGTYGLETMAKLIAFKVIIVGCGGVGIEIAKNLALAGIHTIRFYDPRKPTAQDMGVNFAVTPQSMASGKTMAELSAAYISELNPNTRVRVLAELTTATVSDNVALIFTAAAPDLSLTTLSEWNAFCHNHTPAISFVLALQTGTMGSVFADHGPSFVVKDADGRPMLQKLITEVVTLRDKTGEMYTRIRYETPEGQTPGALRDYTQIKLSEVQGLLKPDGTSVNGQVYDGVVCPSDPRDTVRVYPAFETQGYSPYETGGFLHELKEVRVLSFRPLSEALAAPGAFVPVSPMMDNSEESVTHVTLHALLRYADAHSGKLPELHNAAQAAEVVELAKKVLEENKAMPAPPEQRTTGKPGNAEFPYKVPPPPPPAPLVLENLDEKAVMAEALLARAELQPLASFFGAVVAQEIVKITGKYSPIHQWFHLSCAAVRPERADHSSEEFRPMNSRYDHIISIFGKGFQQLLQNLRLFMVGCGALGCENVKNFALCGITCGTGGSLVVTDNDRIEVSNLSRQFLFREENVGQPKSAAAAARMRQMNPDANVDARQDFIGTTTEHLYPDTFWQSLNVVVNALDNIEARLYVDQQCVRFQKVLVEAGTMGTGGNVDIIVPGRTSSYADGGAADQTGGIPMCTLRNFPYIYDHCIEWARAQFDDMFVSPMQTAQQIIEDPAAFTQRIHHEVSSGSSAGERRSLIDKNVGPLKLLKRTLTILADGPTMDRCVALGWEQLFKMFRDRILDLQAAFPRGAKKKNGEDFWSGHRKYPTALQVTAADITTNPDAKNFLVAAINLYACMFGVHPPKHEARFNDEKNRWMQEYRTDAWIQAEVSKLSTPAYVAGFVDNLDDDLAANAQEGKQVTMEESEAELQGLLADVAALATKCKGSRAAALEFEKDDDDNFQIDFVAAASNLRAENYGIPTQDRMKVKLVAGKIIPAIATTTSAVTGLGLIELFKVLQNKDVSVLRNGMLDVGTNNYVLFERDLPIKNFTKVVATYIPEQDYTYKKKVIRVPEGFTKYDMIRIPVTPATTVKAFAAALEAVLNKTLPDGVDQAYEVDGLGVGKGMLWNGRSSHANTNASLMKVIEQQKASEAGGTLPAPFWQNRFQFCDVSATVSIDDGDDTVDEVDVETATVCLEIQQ

[3] = target: AMP-activated protein kinase, AMPK (Homo sapiens) (UniProt P54646+O43741+P54619+Q9UGJ0+Q9Y478+Q13131+Q9UGI9); experiment: AMP-dependent Kinase enzyme assay. An in vitro enzyme assay that detects ADP turnover that is directly proportional to AMPK activity. This uses naive AMPK that is activated during the assay with MK-8722; assay type: functional; conditions: 30 µM
[4] = target: Sialic acid-binding Ig-like lectin 9 (Homo sapiens) (UniProt Q9Y336); experiment: Hs-Siglec9 ALPHAscreen SOP 20170721; conditions: 10 µM
[5] = test system: Trypanosoma cruzi; experiment: Trypanosoma cruzi phosphomannomutase and mannose-1-phosphate guanylyltransferase assay; assay type: functional; conditions: 10 µM
[6] = target: T2, Arginase-2, mitochondrial (Homo sapiens) (UniProt P78540); experiment: in vitro enzyme assay to detect the production of urea directly proportional to the activity of Arginase II; assay type: functional; conditions: 33.3 µM; further: in the data most compounds retested in dose-response had high values
T2 sequence (whole entry): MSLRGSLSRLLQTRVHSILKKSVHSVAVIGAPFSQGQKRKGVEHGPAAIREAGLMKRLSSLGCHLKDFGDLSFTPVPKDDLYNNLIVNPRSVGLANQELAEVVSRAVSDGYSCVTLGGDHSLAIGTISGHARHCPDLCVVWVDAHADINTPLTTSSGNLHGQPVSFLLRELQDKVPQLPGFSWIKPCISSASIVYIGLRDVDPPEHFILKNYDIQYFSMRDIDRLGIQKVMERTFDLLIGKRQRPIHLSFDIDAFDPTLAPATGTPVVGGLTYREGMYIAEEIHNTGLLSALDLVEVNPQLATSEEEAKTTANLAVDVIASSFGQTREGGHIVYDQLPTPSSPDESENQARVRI

[7] = target: T3, Proteasome subunit beta (Trypanosoma cruzi) (UniProt O96673); experiment: Trypanosoma cruzi proteasome chymotrypsin-like activity (TcProtChymo) assay.; further: in the data most compounds retested in dose-response had high values; assay type: functional; conditions: 9.37 µM
T3 sequence (whole entry): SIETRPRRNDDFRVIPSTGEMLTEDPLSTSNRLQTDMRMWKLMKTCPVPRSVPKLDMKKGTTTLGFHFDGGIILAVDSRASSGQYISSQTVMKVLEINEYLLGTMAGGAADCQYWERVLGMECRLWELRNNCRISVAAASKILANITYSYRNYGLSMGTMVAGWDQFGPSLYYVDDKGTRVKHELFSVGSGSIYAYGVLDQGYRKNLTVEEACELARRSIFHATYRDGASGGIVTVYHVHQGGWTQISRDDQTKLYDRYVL

[8] = species: Homo sapiens; experiment: To identify inhibition of the IFN signalling (Jak-Stat) pathway via expression of an eGFP reporter gene under the control of an IFN-stimulated response element (ISRE) containing MxA promoter.; assay type: functional; conditions: 30 µM
[9] = target: T4, Tyrosyl-tRNA synthetase, putative (Trypanosoma cruzi (strain CL Brener)) (UniProt Q4DSP6); experiment: Trypanosoma cruzi tyrosyl tRNA synthetase (TcYRS) _High Tyrosine SOP; assay type: functional; conditions: 30 µM; further: in the data most compounds retested in dose-response had high values
T4 sequence (whole entry): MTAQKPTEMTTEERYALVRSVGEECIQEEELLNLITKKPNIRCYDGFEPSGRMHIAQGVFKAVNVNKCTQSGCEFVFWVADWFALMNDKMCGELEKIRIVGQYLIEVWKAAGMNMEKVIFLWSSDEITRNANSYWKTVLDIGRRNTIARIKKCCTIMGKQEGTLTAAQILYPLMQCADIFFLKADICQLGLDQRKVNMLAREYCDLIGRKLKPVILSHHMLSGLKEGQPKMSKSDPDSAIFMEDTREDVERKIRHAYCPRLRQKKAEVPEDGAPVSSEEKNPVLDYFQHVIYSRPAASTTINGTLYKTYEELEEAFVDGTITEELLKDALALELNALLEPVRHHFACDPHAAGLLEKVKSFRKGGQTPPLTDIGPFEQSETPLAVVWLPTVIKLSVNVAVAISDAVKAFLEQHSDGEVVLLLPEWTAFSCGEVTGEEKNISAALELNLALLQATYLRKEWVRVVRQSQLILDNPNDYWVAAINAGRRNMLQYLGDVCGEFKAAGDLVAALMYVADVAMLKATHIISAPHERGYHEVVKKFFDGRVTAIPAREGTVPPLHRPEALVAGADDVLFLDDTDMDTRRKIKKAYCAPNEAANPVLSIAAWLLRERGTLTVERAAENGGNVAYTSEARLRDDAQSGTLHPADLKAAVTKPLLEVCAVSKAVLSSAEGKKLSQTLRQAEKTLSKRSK

[10] = target: T4, Tyrosyl-tRNA synthetase, putative (Trypanosoma cruzi (strain CL Brener)); experiment: Trypanosoma cruzi tyrosyl tRNA synthetase (TcYRS) SOP; assay type: functional; conditions: 30 µM
[11] = target: Chromo domain-containing protein 1 (Saccharomyces cerevisiae (strain ATCC 204508 / S288c) (Baker's yeast)) (UniProt P32657); experiment: ScCHD-1 Enzyme Inhibition Assay; assay type: functional; conditions: 30 µM; further: in the data most compounds retested in dose-response had high values
Sequence of Chromo domain-containing protein 1 (Saccharomyces cerevisiae (strain ATCC 204508 / S288c) (Baker's yeast)) (P32657 whole entry, the tested form may be a part): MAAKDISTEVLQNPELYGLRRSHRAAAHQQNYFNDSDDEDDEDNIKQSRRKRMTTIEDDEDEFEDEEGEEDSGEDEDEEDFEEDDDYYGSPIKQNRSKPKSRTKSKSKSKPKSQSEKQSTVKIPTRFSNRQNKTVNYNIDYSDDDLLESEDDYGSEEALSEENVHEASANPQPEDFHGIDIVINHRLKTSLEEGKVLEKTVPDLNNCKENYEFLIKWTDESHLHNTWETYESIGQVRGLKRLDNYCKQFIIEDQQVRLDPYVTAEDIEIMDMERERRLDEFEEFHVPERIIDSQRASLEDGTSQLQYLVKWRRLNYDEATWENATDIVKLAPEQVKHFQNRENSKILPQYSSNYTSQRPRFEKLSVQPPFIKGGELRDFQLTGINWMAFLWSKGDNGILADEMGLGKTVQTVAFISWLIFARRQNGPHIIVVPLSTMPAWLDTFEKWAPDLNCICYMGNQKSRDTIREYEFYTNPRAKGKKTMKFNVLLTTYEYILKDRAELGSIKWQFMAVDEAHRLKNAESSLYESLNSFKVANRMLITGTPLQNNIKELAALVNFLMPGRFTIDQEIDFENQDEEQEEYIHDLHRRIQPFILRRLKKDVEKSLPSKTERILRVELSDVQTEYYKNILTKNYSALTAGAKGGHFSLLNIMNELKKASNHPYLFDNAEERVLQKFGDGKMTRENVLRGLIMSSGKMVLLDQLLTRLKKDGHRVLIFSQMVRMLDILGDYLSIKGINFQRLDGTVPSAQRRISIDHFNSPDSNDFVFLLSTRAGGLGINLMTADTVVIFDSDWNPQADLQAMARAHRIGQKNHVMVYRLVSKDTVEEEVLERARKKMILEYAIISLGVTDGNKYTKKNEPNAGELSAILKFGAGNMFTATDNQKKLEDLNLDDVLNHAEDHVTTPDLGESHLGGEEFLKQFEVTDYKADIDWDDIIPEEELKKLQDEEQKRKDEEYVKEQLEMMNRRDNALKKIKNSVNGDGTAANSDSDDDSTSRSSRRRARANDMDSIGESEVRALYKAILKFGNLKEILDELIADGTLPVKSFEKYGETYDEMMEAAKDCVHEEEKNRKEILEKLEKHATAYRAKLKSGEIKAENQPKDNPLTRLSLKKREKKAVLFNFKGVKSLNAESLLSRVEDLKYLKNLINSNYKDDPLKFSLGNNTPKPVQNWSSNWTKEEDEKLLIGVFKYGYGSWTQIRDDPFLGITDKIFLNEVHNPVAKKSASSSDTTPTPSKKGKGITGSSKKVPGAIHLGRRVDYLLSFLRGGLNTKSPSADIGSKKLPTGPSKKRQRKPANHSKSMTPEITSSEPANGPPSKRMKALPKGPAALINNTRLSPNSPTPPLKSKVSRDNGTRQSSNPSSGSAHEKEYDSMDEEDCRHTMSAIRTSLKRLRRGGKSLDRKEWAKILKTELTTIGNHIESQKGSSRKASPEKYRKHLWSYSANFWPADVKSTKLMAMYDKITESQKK

Sequence of Sialic acid-binding Ig-like lectin 9 (Homo sapiens) (Q9Y336 whole entry): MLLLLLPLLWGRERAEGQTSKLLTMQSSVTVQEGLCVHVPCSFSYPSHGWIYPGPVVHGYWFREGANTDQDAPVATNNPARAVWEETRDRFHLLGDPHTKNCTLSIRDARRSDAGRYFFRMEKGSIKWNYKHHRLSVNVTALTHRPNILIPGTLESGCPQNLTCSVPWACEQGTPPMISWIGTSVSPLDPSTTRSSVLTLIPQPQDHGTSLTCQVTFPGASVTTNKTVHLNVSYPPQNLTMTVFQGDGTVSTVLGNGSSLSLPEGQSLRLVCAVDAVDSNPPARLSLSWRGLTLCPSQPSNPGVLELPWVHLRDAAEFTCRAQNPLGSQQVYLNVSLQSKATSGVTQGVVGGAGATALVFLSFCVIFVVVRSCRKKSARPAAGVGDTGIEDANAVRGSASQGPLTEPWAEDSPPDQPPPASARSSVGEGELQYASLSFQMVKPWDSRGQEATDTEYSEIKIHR
Sequence of Protein translocase subunit SecA (Escherichia coli (strain K12)) (P10408 whole entry): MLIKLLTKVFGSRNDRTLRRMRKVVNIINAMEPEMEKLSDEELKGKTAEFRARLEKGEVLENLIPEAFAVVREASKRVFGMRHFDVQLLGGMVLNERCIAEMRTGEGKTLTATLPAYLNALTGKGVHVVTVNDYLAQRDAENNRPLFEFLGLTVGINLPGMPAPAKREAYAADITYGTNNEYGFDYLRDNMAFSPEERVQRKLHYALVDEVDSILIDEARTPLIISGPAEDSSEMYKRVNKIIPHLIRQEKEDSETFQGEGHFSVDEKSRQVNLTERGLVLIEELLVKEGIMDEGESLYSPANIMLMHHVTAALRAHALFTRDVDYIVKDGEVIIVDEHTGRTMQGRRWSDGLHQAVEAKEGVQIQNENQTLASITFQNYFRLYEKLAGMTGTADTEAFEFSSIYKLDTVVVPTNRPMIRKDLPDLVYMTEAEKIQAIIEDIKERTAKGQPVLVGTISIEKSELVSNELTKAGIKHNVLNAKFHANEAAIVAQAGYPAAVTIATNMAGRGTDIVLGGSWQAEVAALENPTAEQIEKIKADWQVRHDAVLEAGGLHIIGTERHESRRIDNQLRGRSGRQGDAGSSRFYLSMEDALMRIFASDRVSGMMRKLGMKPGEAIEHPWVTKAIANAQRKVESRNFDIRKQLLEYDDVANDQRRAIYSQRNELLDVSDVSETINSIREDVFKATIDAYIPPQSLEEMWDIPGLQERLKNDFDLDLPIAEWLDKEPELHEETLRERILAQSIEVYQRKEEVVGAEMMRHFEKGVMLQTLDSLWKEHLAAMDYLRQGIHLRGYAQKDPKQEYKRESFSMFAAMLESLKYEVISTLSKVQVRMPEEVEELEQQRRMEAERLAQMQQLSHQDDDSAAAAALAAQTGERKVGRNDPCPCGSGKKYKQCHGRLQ

Row | SMILES | Percent Effect [1] [%] | Percent Effect [2] [%] | Percent Effect [3] [%] | Percent Effect [4] [%] | Percent Effect [5] [%] | Percent Effect [6] [%] | Percent Effect [7] [%] | Percent Effect [8] [%] | Percent Effect [9] [%] | Percent Effect [10] [%] | Percent Effect [11] [%]
1 | O=C(COc1cccc(Br)c1)N1CCN(c2nccs2)CC1 | -4.01 | 18.7 | 3.31 | 10.4 | 4.58 | 47.4 | 19.4 | 26.2 | 3.83 | 16.1 | 84.6
2 | CC(CNC(=O)Nc1ccc(N(C)C)nc1)Cn1cccn1 (configuration not stated) | -4.28 | 4.17 | -13.8 | -3.22 | -3.21 | 3.09 | 13.7 | -15.8 | -3.16 | 2.56 | -3.32
3 | Oc1ccc(N2CCN(Cc3cc4c(cc3Br)OCCO4)CC2)cc1 | -0.859 | -9.72 | 44.8 | 3.01 | -1.07 | -2.21 | 13.2 | 27.4 | 9.47 | 10.3 | -3.02
4 | Cc1cccc(CN2C(=O)CC[C@@H]3[C@H]2CCN3Cc2ccc(C)s2)n1 | -2.54 | 2.67 | 9.98 | 2.33 | -1.57 | 0.233 | 9.43 | 6.8 | -1.06 | -3.85 | 2.14
5 | CN(CC(=O)N1CCC(Oc2ccccc2)CC1)c1cnccn1 | -3.37 | 21.6 | -3.35 | 7.97 | 4.74 | 2.4 | 5.75 | 18.1 | 5.94 | 25.6 | -8.13
6 | CC(C)C(=O)N1CCN(C(=O)c2cc(C(C)C)on2)[C@H]2CS(=O)(=O)C[C@H]21 | -2.71 | 18.1 | -7.12 | 11.2 | 3.4 | 7.06 | 17.5 | 13.2 | 0 | 7.69 | -5.25
7 | Cc1ccc(NC(=O)Nc2cnc(N3CCN(C)CC3)nc2)c(Cl)c1 | -1.85 | 13 | 2.69 | 2.29 | 2.27 | -5.81 | 5.22 | 6.92 | 6.35 | 11.5 | -9.57
8 | CN(C)C(=O)c1ccc(CNC(=O)NCCN(C)C2CCCC2)cc1 | -0.464 | 16.2 | -9.52 | -5.04 | -3.87 | -2.81 | 5.41 | 22.8 | 7.39 | 18.5 | -6.9
9 | COc1ccc(C2=C(C)C(N3CCc4ccccc43)=NS2(=O)=O)cc1 | -1.62 | 20.8 | -4.65 | -5.53 | 1.08 | 3.23 | 12.7 | 9.51 | -1.06 | 8.97 | -11.2
10 | Cc1nc(C)n(CC2CCCN(c3ncnc4ccsc34)C2)n1 (configuration not stated) | -0.224 | 10.8 | 4.37 | -5.33 | -7.08 | 1.2 | 14.2 | 73.4 | 6.4 | 16.1 | -6.75
11 | CC(O)CN1CCC(CNCc2ccc(S(C)(=O)=O)cc2)CC1 (configuration not stated) | -2 | 19.2 | -8.77 | 13.4 | 2.15 | 8.64 | 24.5 | 5.76 | 4.3 | 15 | -7.9
12 | Cc1cc(CN2CCN(C(c3ccccc3)c3ccccc3)CC2)no1 | -4.43 | 12.7 | -1.9 | 14.9 | -2.55 | 1.14 | 2.87 | 15.5 | 8.37 | 11.4 | -8.11
13 | OC[C@H]1CC[C@]2(CC1)CN(Cc1ccccn1)Cc1ccccc1O2 | -1.22 | 1.35 | 15.4 | 4.6 | -3.56 | 1.16 | 1.25 | 5.31 | 5.38 | 3.9 | -8.96
14 | O=C(CCc1cscn1)N1CCCC(c2ccn[nH]2)C1 (configuration not stated) | -3.73 | -5.2 | 4.11 | 6.88 | -2.62 | 1.07 | 5.91 | 15.7 | 2.91 | 0 | -3.79
15 | Cc1cnc2n(c1=O)CC(C(=O)Nc1ccccc1Cl)CS2 (configuration not stated) | -2.2 | -2.74 | -2.72 | 0.622 | -2.94 | -1.36 | 5.68 | -7.02 | 1.07 | 0 | -1.89
16 | COc1ccc(C(=O)NS(=O)(=O)c2ccc(C#N)cc2C(F)(F)F)cc1 | -1.41 | -10.8 | 20.6 | 0.998 | 0.472 | 6.41 | -3.06 | 11.2 | -2.46 | -1.24 | -2.1
17 | CCN1CCN(c2nc(C(C)C)nc3c(C)nn(CC)c23)CC1 | -8.3 | 0 | -2.21 | 5.36 | -1.28 | -5.52 | -0.832 | 1.81 | -2.15 | -48.1 | -0.207
18 | Cc1cccc(C2(C(=O)NCCCn3cccn3)CC2)c1 | -2.92 | 19.2 | -1.18 | 14.6 | 2.94 | 17.3 | 10.5 | 8.26 | 3.23 | 15 | -6.34
19 | Cc1ccc2c(c1)C1(CC2)CCN(c2nncs2)CC1 | -0.497 | 0 | 5.45 | 1.98 | 1.59 | 3.59 | 7.28 | 20.4 | 6.25 | 11.1 | 5.12
20 | Cc1cnc2n(c1=O)CC(C(=O)Nc1cccc3cccnc13)CS2 (configuration not stated) | -3.5 | -2.74 | -76.9 | -1.76 | 5.88 | 0.455 | 8.87 | 5.24 | 1.07 | 0 | -2.86
21 | Cc1cc(NC(=O)NCc2ccccc2OC(F)F)n(C)n1 | 1.45 | 6.33 | 5.29 | -4.29 | -7.69 | 4.09 | 21.3 | 4.53 | 3.12 | 2.53 | -5.23
22 | COCCO[C@@H]1C[C@H]2CN(C(=O)c3cnccn3)CCN2C1 | -2.84 | 5.33 | -0.698 | 4.55 | -0.965 | -39.6 | 4.79 | -8.37 | 0 | -15 | -3.81
